Values joined by “and” are separate entries in the source; they are usually repeats but may differ in a detail not shown here. Equal entries are not always repeated. This is part of a sample that, as a whole, favours compounds with a hit. Of some 83,000 tested, about 20% had one in any assay.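 The endpoint reported here, percent growth, reads 100 for growth as untreated, 0 for no net growth and -100 for all cells dead.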 Active and inactive are the calls of the source. Rule for the calls: active = growth percent below 10; inactive = the rest.

This assay concerns MDA-MB-468 breast. As to the kind of experiment: NCI-60 one-dose screen, 48 h (100 = growth as untreated, 0 = no growth, -100 = all killed). The following applies: 10 µM unless noted.
Take `CC(C)(C)c1[nH]nc2c1C(c1cc3ccccc3[nH]c1=O)Nc1cc(C(=O)OCc3ccccc3)ccc1N2` (stereo not drawn): the growth is 43.7% (inactive).

As for `COc1ccc(-c2nc3sc(-c4ccc(Cl)cc4)cn3n2)cc1`, the growth was 33.4% (inactive).

Consider `COC1=C(c2ccccc2)C(=O)C(OC)=C(c2ccccc2)C1=O`, for which the growth was 43% (inactive).

For the compound `Nn1c(Nc2ccc(S(=O)(=O)Nc3ncccn3)cc2)nnc(/C=C/c2c(O)ccc3ccccc23)c1=O`, the growth is 96% (inactive).

Turning to `CC1CCC(C)N(C)C1` (stereo not drawn), the growth is 105% (inactive).

Regarding `O=C(c1ccc(O)cc1)[C@@H]1[C@@H]2CCCN2[C@@]2(C(=O)N(C(=O)c3ccc(F)cc3)c3ccccc32)[C@H]1c1ccc(F)cc1`, the growth is 92.4% (inactive).

Regarding `C=C(C)[C@@H]1CC[C@]2(CO)CC[C@]3(C)[C@H](CC[C@@H]4[C@@]5(C)C=C(C#N)C(=O)C(C)(C)[C@@H]5CC[C@]43C)[C@@H]12`, the growth is 8.08% (active).

As to `Cc1nc2sc(C(=O)Nc3cccc4ccccc34)c(N)c2cc1C(=O)/C=C/c1ccccc1`, the growth was -3.46% (active).

With `O=C(/C=C/c1sc(Cl)nc1Cl)c1ccccc1`, the growth is 55.3% (inactive).

As to `COc1cc2c(c(OC)c1OC)-c1ccc(NNC(=S)N(Cc3cccc(C[N+](Cc4cccc(CNC56CC7CC(CC(C7)C5)C6)c4)(Cc4cccc(CNC56CC7CC(CC(C7)C5)C6)c4)Cc4cccc(CN(C(=S)NNc5ccc6c(cc5=O)[C@@H](NC(C)=O)CCc5cc(OC)c(OC)c(OC)c5-6)C56CC7CC(CC(C7)C5)C6)c4)c3)C34CC5CC(CC(C5)C3)C4)c(=O)cc1[C@@H](NC(C)=O)CC2` (stereo partly drawn), the growth is -52.7% (active).

Turning to `Cc1cccc(C(=O)N(C(C)C)C(C)C)c1`, the growth is 105% (inactive).

Turning to `Cc1c2c[n+](C(C)C)ccc2c(C)c2c1[nH]c1ccccc12`, the growth was -37% (active).

With `CC[C@@H]1C(=O)N(C)c2cnc(Nc3ccc(C(=O)NC4CCN(C)CC4)cc3OC)nc2N1C1CCCC1`, the growth is -33.3% (active).

As for `Cc1cc(C)n(-c2nc(-c3cccs3)c(C#N)c(=O)[nH]2)n1`, the growth is 112% (inactive).

For `COC(=O)c1cc(C(=O)OC)cc([N+](=O)[O-])c1`, the growth was 107% (inactive).

`O=c1[nH]c2ccccc2cc1-c1nnc(Cc2ccccc2)o1`: the growth is 53.9% (inactive).

For the compound `CCCCCCCC/C=C\CCCCCCCC(=O)Oc1cccc2cccnc12`, the growth is 121% (inactive).

Regarding `CCCc1cc2cc(-n3nc(C)c4c3CC(C)(C)CC4=O)cc(NC3CCSCC3)c2c(=O)[nH]1`, the growth is 14.3% (inactive).

Turning to `C[n+]1c2ccccc2c(NC2CCNCC2)c2[nH]c3ccccc3c21`, the growth is -72.5% (active).

In the case of `Cn1cc(-c2nonc2-c2c[nH]c3ccccc23)c2ccccc21`, the growth is -4.56% (active).

For the compound `CN1CCN(Cc2ccc(NC(=O)c3cncc(C#Cc4cnc(N)c5ccc(C#N)cc45)c3)cc2C(F)(F)F)CC1`, the growth was -58.4% (active).

Turning to `NS(=O)(=O)c1cccc(Nc2nc(SCC(=O)c3ccc([N+](=O)[O-])cc3)nc3ccccc23)c1`, the growth was 0.252% (active).

As for `COc1ccc(N2C(=O)C(Oc3ccccc3)C2c2ccc(C)cc2)cc1` (stereo not drawn), the growth was 122% (inactive).

On to `COc1ccc2c(c1)c(/C=N/Nc1ccnc3cc(Cl)ccc13)cn2C`, for which the growth was -87.3% (active).

For the compound `COc1ccc(-c2cc(-c3ccc(Cl)cc3)nc(SCCCCCCC(=O)NO)n2)cc1`, the growth is 12.7% (inactive).

With `CCN(C(=O)CN1CCN(c2cc3c(cc2F)c(=O)c(C(=O)O)cn3C2CC2)CC1)c1nc(-c2ccc(OC)cc2)cs1`, the growth was 60.9% (inactive).

As for `Clc1ccc(/C=C/c2ccc3ccccc3n2)cc1`, the growth is -11.4% (active) and 73.5% (inactive) and 80.5% (inactive).

With `O=C1C2C(C(=O)N1CC[Se][Se]CCN1C(=O)C3C(C1=O)[C@H]1C=C[C@@H]3C1)[C@H]1C=C[C@@H]2C1` (stereo partly drawn), the growth is -12.6% (active).

Regarding `[O-][n+]1c2ccccc2[n+]([O-])c2c3ccccc3[nH]c21`, the growth was -36.6% (active).

As for `C=C1CC[C@@H]2[C@](C)(COC(C)=O)[C@H](OC(C)=O)CC[C@@]2(C)[C@@H]1CC(Sc1ccccc1)C1=CCOC1=O` (stereo partly drawn), the growth is -61.1% (active).

For `O=C(O)c1ccc(-n2cc(CNc3ccc(Cl)cc3)c(-c3ccc(F)cc3)n2)cc1`, the growth was 106% (inactive).

Take `COc1ccc(-c2cn(-c3ccc(Cl)cc3)c(SCC(=O)c3ccc([N+](=O)[O-])cc3)n2)cc1`: the growth was 71.2% (inactive).

Take `O=[N+]([O-])c1cccc(/C=N\Nc2ccccc2)c1`: the growth is 81.4% (inactive).

The values are drawn from PubChem BioAssay (NCI).
